PubChem BioAssay AID1159580 (chemical genetic matrix, 2015)
The campaign covered roughly 5,500 compounds. About 2,000 (36%) were called active. Roughly 18% stayed inconclusive and do not appear here. Rule as the data show it: active = normalized growth mostly below about 0.91 (no sharp cut-off); inconclusive = no clear call, values can overlap the other calls; inactive = mostly above about 0.92. This is one part of the list.

Assay: chemical genetic growth profiling, strain panel (AID 1159580);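 also: tested at 20 µM; growth read once vehicle control cultures reached saturation at 30 °C; 1 = growth at the plate median or of vehicle wells; lower values mean less growth of the strain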
Conditions: S. cerevisiae deletion strains, growth OD

Measured: normalized growth

S=C(NCCc1csc2ccccc12)Nc1ccc(Cl)cc1
active: locus YHR030C, strain SLT2, hits give low values 0.5 | locus YHR205W, strain SCH9, hits give low values 0.566 | locus YLR113W, strain HOG1, hits give low values 0.536 | locus YPL256C, strain CLN2, hits give low values 0.667
inactive: locus YAR019C, strain CDC15, hits give low values 0.923 | locus YBL105C, strain PKC1, hits give low values 0.945 | locus YBR135W, strain CKS1, hits give low values 0.945 | locus YBR136W, strain MEC1, hits give low values 0.944 | locus YBR160W, strain CDC28, hits give low values 0.956 | locus YDL017W, strain CDC7, hits give low values 0.952 | locus YDL028C, strain MPS1, hits give low values 0.942 | locus YDL101C, strain DUN1, hits give low values 0.962 | locus YDL108W, strain KIN28, hits give low values 0.95 | locus YDL132W, strain cdc53, hits give low values 0.944 | locus YDL214C, strain PRR2, hits give low values 0.797 | locus YDR052C, strain DBF4, hits give low values 0.96 | locus YDR054C, strain cdc34, hits give low values 0.931 | locus YDR226W, strain ADK1, hits give low values 0.951 | locus YDR477W, strain SNF1, hits give low values 0.815 | locus YER123W, strain YCK3, hits give low values 0.719 | locus YER133W, strain GLC7, hits give low values 0.816 | locus YFL009W, strain cdc4, hits give low values 0.944 | locus YFL029C, strain CAK1, hits give low values 0.9 | locus YFR003C, strain YPI1, hits give low values 0.953 | locus YFR019W, strain FAB1, hits give low values 0.934 | locus YFR028C, strain CDC14, hits give low values 0.945 | locus YGR040W, strain KSS1, hits give low values 0.819 | locus YGR052W, strain FMP48, hits give low values 0.795 | locus YGR092W, strain DBF2, hits give low values 0.735 | locus YHR079C, strain IRE1, hits give low values 0.786 | locus YHR082C, strain KSP1, hits give low values 0.721 | locus YIL147C, strain SLN1, hits give low values 0.938 | locus YJL095W, strain BCK1, hits give low values 0.677 | locus YJL128C, strain PBS2, hits give low values 0.872 | locus YJL157C, strain FAR1, hits give low values 0.863 | locus YJR016C, strain ILV3, hits give low values 0.945 | locus YJR066W, strain TOR1 (second series), hits give low values 0.759 | locus YJR066W, strain TOR1, hits give low values 0.727 | locus YKL048C, strain ELM1, hits give low values 0.914 | locus YKL067W, strain YNK1, hits give low values 0.828 | locus YKL101W, strain HSL1, hits give low values 0.787 | locus YKL193C, strain SDS22, hits give low values 0.943 | locus YKL203C, strain TOR2, hits give low values 0.886 | locus YLR133W, strain CKI1, hits give low values 0.797 | locus YLR403W, strain SFP1, hits give low values 0.752 | locus YML070W, strain DAK1, hits give low values 0.808 | locus YMR001C, strain CDC5, hits give low values 0.946 | locus YMR205C, strain PFK2 (second series), hits give low values 0.84 | locus YMR277W, strain FCP1, hits give low values 0.941 | locus YNL006W, strain LST8, hits give low values 0.96 | locus YNL020C, strain ARK1, hits give low values 0.795 | locus YNL161W, strain CBK1, hits give low values 0.952 | locus YNL183C, strain NPR1, hits give low values 0.754 | locus YNL207W, strain RIO2, hits give low values 0.937 | locus YNL222W, strain SSU72, hits give low values 0.952 | locus YNL307C, strain MCK1 (second series), hits give low values 0.729 | locus YOL078W, strain AVO1, hits give low values 0.945 | locus YOL136C, strain PFK27, hits give low values 0.8 | locus YOR061W, strain CKA2, hits give low values 0.811 | locus YOR119C, strain RIO1, hits give low values 0.867 | locus YOR231W, strain MKK1, hits give low values 0.789 | locus YOR329C, strain SCD5, hits give low values 0.952 | locus YPL031C, strain PHO85, hits give low values 0.768 | locus YPL153C, strain RAD53, hits give low values 0.775 | locus YPL204W, strain HRR25, hits give low values 0.809 | locus YPL209C, strain IPL1, hits give low values 0.946 | locus YPR025C, strain CCL1, hits give low values 0.945 | locus YPR106W, strain ISR1, hits give low values 0.936 | locus YPR111W, strain DBF20, hits give low values 0.917 | strain NNK1, hits give low values 0.914 | strain TSCII, hits give low values 0.922
